The supplement of paper PMC11732987, “Enantioselective OTUD7B fragment discovery through chemoproteomics screening and high-throughput optimisation” (Communications Chemistry, 2025)

Tests used:
Test in all cases: log2 ratio of Biotin-Ahx-Ub-VS probe labelling (fragment/DMSO); higher = less target engagement (more negative = stronger competition), active = hit call of the paper (q ≤ 0.05, log2 ratio ≤ -1)
Settings in all cases: compound concentration: 200 uM; treatment time: 3 h
[1] = biological target: T1, USP42 (UniProt Q9H9J4)
T1 sequence (whole entry): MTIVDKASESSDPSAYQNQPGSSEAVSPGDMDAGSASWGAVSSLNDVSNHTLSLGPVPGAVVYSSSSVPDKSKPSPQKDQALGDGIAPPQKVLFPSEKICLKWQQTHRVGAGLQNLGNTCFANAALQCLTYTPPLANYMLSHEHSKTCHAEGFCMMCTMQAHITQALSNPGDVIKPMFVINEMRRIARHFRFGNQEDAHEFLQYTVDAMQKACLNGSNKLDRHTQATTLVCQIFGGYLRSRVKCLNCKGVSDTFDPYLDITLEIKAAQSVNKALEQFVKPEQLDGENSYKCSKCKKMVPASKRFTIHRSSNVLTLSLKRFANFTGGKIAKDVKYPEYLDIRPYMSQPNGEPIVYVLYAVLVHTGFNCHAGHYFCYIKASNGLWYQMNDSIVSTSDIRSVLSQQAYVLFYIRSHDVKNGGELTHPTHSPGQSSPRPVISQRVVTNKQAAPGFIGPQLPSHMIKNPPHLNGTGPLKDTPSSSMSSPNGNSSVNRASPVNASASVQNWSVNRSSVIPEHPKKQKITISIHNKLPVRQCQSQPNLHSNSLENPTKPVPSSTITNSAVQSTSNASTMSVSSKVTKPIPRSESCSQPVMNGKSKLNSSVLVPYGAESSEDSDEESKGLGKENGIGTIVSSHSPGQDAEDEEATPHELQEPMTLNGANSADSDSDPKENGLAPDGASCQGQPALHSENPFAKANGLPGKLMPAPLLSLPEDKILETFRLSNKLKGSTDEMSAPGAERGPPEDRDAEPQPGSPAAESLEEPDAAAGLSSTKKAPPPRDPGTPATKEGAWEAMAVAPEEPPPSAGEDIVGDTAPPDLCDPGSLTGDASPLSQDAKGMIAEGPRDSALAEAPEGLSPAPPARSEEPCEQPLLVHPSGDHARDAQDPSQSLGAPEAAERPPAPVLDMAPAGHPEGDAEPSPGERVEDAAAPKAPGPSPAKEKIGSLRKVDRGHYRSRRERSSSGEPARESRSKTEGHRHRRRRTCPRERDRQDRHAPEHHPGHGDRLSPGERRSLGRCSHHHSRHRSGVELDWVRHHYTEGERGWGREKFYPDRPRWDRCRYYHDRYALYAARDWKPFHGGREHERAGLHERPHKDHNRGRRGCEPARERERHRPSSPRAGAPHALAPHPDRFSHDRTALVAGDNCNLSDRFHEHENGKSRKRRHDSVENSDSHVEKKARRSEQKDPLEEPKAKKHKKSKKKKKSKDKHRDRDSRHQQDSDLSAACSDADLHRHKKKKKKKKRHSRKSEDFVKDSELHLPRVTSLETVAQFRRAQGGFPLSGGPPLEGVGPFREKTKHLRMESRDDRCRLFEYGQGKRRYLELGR
Summary of the method: (§1)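 In triplicate, 495 µg of HEK293T lysate per sample was incubated with fragment at 200 µM or vehicle for 3 h. Biotin-Ahx-Ub-VS was then added to 0.5 µM final for 1 h, and labelled DUBs were captured with NeutrAvidin, digested with LysC and trypsin, and measured by diaPASEF LC-MS/MS. Data are average log2 fragment/vehicle ratios by unpaired t-test from global-median-normalised Spectronaut label-free quantities, restricted to proteins with ≥2 unique peptides.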

[2] = biological target: USP46 (UniProt P62068)
Chain of USP46 (P62068 whole entry): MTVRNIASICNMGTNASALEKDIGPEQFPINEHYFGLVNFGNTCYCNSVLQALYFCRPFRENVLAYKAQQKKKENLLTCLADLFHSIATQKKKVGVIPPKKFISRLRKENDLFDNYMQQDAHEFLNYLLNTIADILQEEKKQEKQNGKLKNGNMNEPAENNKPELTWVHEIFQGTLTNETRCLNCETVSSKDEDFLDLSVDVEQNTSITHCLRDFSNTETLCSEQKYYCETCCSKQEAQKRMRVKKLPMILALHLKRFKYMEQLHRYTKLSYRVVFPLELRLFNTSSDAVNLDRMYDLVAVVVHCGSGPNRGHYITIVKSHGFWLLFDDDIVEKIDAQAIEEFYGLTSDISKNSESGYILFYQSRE
Summary of the method: as §1

[3] = biological target: T2, USP47 (UniProt Q96K76)
T2 sequence (whole entry): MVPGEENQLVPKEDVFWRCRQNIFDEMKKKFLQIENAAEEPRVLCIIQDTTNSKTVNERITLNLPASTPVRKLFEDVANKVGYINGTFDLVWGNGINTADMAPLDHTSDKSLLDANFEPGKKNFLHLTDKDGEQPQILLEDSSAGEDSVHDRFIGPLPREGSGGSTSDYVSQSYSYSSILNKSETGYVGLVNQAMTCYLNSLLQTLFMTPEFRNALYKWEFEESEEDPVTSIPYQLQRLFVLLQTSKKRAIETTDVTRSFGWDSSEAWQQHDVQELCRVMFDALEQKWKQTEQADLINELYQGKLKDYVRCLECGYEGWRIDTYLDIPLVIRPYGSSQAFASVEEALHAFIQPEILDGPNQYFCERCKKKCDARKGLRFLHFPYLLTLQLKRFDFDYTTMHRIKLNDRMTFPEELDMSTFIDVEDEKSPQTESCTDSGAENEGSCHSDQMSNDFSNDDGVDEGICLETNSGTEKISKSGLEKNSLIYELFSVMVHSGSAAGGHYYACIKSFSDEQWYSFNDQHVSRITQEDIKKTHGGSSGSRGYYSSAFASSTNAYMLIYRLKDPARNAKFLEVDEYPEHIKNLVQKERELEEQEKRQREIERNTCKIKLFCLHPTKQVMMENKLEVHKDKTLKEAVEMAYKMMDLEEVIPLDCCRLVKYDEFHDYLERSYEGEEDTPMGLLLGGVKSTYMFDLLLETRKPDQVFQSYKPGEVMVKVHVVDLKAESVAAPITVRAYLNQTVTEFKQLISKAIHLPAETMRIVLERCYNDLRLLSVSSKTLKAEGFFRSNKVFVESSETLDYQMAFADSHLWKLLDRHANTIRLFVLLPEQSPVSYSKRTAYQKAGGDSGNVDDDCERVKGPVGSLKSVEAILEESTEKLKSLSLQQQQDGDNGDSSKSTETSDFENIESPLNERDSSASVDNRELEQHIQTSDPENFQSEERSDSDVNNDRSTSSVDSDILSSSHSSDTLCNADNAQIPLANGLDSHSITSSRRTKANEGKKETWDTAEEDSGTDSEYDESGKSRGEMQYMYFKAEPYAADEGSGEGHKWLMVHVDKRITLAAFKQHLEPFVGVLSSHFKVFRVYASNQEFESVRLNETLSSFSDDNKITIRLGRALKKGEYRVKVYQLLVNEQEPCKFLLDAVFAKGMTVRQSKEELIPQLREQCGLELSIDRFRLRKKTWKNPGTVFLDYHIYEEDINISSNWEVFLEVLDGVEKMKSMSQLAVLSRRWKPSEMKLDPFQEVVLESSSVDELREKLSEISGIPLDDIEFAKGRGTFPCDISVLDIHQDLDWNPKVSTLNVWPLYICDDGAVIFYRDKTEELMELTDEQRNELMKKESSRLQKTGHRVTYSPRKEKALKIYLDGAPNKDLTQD
Summary of the method: as §1

[4] = biological target: T3, USP48 (UniProt Q86UV5)
T3 sequence (whole entry): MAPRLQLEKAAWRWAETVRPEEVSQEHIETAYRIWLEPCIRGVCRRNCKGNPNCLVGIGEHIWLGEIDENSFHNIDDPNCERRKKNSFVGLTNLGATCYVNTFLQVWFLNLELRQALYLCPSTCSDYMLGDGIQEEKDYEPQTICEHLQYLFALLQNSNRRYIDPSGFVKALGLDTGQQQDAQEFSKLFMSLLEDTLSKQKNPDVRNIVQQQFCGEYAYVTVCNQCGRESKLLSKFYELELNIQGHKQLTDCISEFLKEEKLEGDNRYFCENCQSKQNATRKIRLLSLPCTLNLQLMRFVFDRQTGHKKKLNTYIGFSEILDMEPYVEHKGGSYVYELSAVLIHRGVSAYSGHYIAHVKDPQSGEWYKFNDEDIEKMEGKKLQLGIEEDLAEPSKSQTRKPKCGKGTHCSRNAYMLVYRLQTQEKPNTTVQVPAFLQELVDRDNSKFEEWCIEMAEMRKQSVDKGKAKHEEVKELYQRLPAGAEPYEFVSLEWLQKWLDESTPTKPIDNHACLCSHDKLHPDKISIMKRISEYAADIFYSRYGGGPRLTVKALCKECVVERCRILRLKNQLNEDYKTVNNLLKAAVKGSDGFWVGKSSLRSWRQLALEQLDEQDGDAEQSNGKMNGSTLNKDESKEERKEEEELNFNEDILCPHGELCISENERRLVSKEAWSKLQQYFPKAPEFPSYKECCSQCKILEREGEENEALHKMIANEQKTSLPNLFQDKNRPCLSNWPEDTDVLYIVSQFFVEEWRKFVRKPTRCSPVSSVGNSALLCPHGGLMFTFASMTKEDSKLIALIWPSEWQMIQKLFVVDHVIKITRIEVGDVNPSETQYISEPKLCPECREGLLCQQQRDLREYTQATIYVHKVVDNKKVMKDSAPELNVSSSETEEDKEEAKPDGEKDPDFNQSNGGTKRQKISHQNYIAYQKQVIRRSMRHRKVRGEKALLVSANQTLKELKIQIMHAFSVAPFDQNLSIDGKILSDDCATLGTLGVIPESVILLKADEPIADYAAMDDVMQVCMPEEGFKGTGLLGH
Summary of the method: as §1

[5] = biological target: T4, USP5 (UniProt P45974)
T4 sequence (whole entry): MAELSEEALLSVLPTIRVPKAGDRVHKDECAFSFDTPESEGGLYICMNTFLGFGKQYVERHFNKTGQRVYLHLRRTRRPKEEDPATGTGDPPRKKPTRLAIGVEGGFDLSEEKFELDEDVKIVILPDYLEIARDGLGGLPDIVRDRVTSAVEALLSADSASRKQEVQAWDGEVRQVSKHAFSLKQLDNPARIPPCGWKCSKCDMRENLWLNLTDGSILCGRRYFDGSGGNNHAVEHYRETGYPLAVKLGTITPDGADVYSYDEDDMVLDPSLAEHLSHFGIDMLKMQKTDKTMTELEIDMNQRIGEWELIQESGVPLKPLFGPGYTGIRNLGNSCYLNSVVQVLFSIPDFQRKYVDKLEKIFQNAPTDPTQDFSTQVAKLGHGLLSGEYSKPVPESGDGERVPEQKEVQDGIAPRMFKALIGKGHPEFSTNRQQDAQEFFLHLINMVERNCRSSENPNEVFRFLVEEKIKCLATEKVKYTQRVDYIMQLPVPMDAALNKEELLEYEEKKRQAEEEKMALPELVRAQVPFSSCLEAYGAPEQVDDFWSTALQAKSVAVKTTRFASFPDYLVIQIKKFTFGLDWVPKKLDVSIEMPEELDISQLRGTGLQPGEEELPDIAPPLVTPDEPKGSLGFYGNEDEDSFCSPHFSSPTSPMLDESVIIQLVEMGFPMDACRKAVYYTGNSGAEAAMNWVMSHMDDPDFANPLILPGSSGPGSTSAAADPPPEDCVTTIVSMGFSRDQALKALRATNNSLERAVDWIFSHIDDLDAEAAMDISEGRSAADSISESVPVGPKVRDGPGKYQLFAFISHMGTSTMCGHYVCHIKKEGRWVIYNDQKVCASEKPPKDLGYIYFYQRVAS
Summary of the method: as §1

[6] = biological target: USP54 (UniProt Q70EL1)
Chain of USP54 (Q70EL1 whole entry): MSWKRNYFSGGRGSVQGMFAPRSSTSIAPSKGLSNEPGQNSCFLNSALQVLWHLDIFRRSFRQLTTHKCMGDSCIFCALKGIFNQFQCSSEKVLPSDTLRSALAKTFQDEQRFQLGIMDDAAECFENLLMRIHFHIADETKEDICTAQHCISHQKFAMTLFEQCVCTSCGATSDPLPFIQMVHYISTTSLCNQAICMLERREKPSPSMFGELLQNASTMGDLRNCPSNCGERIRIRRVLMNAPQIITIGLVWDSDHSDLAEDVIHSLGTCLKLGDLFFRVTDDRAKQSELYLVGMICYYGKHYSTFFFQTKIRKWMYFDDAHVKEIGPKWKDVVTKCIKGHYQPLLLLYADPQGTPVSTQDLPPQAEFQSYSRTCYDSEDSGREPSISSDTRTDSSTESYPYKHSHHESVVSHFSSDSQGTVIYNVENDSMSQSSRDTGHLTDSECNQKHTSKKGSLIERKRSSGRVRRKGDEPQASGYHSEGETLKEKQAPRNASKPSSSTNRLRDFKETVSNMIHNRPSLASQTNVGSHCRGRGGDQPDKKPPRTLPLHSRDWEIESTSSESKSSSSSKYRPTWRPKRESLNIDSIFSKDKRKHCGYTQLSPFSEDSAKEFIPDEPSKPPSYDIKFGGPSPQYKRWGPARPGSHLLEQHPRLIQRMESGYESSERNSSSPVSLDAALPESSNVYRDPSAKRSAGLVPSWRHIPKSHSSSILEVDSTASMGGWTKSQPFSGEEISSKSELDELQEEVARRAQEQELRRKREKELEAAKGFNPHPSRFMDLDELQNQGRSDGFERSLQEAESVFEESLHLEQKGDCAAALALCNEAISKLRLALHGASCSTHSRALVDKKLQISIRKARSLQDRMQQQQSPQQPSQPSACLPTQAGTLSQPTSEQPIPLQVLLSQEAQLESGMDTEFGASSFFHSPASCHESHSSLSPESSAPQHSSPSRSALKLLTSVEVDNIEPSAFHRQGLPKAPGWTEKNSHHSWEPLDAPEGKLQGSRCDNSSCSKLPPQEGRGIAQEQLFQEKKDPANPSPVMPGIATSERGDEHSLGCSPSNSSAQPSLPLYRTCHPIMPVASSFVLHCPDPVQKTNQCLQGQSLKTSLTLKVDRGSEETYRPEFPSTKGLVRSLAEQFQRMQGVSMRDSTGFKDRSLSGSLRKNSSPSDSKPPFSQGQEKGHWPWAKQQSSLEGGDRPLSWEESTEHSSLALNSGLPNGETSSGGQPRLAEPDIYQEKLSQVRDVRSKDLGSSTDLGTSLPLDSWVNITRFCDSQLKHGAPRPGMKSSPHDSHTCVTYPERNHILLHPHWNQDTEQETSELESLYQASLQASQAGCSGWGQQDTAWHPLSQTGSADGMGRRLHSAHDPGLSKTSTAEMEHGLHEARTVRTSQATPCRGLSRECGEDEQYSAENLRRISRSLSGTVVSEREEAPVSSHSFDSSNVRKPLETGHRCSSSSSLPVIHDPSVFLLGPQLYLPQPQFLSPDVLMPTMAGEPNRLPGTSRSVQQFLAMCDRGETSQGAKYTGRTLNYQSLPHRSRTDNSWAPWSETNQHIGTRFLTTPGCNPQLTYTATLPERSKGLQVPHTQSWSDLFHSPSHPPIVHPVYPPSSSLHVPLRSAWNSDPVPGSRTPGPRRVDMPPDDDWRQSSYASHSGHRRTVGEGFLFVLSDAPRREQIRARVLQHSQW
Summary of the method: as §1

[7] = biological target: USP7 (UniProt Q93009)
Chain of USP7 (Q93009 whole entry, looked up): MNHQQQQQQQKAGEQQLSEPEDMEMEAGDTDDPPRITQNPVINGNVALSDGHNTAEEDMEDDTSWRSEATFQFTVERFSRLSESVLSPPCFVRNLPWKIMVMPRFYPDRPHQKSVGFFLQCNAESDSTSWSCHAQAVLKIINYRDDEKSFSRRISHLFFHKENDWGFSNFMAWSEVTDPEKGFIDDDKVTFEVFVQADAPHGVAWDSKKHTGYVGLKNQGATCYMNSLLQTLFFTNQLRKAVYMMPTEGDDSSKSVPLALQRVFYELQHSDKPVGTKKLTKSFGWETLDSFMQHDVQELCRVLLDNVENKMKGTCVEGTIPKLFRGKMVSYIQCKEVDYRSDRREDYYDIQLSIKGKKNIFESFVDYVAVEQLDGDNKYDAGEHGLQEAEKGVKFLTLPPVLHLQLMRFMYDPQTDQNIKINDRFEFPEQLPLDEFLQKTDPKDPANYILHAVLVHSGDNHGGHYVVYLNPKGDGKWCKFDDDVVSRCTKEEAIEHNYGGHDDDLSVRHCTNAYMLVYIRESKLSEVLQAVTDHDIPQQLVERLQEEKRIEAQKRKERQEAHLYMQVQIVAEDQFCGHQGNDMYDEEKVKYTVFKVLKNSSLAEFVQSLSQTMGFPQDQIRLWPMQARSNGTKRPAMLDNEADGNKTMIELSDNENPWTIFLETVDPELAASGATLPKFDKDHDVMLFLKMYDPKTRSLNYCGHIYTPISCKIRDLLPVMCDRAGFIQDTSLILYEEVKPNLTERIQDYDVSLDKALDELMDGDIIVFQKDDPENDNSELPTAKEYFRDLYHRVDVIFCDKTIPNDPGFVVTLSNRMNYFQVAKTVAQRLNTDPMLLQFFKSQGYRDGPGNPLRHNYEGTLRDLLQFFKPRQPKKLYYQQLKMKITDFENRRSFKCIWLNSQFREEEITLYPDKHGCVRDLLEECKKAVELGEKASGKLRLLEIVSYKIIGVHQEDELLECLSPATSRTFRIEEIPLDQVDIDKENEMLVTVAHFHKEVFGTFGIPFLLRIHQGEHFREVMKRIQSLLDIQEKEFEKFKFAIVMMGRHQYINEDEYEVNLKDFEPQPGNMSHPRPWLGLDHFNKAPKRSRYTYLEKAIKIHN
Summary of the method: as §1

[8] = biological target: T5, USP8 (UniProt P40818)
T5 sequence (whole entry): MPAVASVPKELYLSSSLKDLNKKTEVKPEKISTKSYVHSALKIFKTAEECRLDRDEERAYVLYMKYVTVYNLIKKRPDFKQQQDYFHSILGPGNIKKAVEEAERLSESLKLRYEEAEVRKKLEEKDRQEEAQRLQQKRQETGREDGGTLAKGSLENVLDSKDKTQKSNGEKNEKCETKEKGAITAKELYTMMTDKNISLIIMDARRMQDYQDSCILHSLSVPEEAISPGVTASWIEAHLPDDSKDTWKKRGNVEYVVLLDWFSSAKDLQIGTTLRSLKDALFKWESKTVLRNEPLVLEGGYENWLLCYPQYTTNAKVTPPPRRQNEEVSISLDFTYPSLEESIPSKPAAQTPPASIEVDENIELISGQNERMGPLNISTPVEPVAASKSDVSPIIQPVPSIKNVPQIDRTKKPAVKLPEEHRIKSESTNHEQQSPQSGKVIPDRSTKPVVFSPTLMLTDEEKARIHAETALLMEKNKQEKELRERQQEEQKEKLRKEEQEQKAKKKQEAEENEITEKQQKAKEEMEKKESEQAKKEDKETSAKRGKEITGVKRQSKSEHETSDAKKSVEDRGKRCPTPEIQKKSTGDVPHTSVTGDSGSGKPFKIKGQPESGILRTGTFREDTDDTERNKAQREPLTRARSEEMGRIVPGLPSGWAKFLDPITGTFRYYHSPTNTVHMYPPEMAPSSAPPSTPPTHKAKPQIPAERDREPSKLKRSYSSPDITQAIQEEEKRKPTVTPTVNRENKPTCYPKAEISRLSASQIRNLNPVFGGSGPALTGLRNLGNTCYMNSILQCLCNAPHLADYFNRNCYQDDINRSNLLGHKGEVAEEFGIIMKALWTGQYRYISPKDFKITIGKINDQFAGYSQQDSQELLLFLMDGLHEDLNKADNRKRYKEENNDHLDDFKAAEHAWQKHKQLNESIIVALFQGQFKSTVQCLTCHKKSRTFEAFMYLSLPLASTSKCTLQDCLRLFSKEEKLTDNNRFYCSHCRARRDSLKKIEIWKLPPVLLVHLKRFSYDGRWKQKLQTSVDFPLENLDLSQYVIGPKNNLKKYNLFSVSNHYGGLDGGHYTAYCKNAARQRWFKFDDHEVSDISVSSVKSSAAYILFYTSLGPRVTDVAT
Summary of the method: as §1

Measured: log2 ratio of Biotin-Ahx-Ub-VS probe labelling

Cn1cc(CN(Cc2ccc(Cl)cc2)C(=O)CCl)cn1
active: [3] -1.45 | [7] -3.08
inactive: [1] 0.553 | [2] -0.635 | [4] -0.598 | [5] 0.00584 | [6] -0.648 | [8] 0.0316
